# Laboratory results taken from PubChem BioAssay (NCATS).
# Several values for one entry are separate records, joined by “and”; a condition that tells them apart may be missing. Identical values can stand only once. Inconclusive results are not listed. Entries that show only a call come without a potency. Activity calls are given as the source filed them. Unless noted, calls follow the shape of the dose curve; as a rule, active = well fitted curve in the direction sought with a large enough effect; inconclusive = small, poorly fitted or top-dose-only effect, or another doubt; inactive = no such curve, though single readings can be large; an effect the other way counts as inactive or inconclusive.
# Legend:
# [1] = molecular target: Glucocorticoid receptor (Homo sapiens) (UniProt P04150); assay: GR-GFP Redistribution (AID 450;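 active = compounds whose dose series gives a full or clear partial fitted curve of increased nuclear translocation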; also: potency is read from the fitted curve at half-maximal effect); conditions: U2OS GR-GFP nuclear translocation, laser cytometry, 2 h
# [2] = molecular target: Mitogen-activated protein kinase 10 (Mus musculus) (UniProt Q61831); assay: JNK3 AlphaScreen Assay (AID 530; active = well fitted curve in either direction with a large enough effect, not every such curve was filed as active;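 also: kinase came from lysate of stimulated human HepG2 cells; signal reports phosphorylation of biotinylated GST-cJun 1-79 at Ser73 with 10 µM ATP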); conditions: JNK3 lysate, c-Jun phosphorylation; series mostly up to 57.1 µM
# Method in brief: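 Biotinylated GST-cJun(1-79) served as substrate for JNK3 in HepG2 lysates stimulated with IL-1beta and TNF-alpha. ATP was 10 uM final, pH 7.6. Ser73 phosphorylation was quantified by AlphaScreen (680 nm excitation).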
# [3] = molecular target: 3',5'-cyclic-AMP phosphodiesterase 4B (Homo sapiens) (UniProt Q07343); assay: qHTS Assay for Inhibitors of PDE-IV (AID 607; active = well fitted activation curve with a large enough effect in the main read-out, with a control signal flat, not every such curve was filed as active); conditions: HEK293 ACTOne CNG channel cells, membrane potential fluorescence; series mostly up to 22.9 µM
# Method in brief: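 Cell-based read-out of cAMP via a modified cyclic nucleotide-gated channel and membrane potential dye (535/590 nm) in HEK293 cells expressing PDE4 endogenously. Compounds tested up to 22.9 uM final; 100 uM RO 20-1724 reference.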
# [4] = qHTS Assay for Lipid Storage Modulators (AID 1519; calls by dose curve); conditions: Drosophila S3 cells, BODIPY lipid droplet/cell ratio, laser cytometry, cells loaded with oleic acid
# Method in brief: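 Cells seeded at 5,000 per well were treated with compounds over a concentration series and loaded with oleic acid (400 uM, as added). Lipid droplet fluorescence (488 nm excitation, 500-530 nm channel) was read by laser-scanning cytometry and normalized to 20 uM Triacsin C.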
# [5] = molecular target: Ubiquitin carboxyl-terminal hydrolase 1 (Homo sapiens) (UniProt O94782); assay: Inhibitors of USP1/UAF1: Pilot qHTS (AID 504865); conditions: purified USP1/UAF1, Ub-rhodamine cleavage fluorescence; series mostly up to 114 µM;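 also: rhodamine fluorescence freed from ubiquitin-rhodamine substrate followed over time; top concentration of the series differs between compounds; nearly all actives have a fitted effect of over 35% in size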
# Method in brief: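 USP1/UAF1 complex (1nM) preincubated with compound 15 min at room temperature, then Ub-Rho substrate (150nM final) added. Fluorescence read kinetically at 480/540 nm, 6 reads every 60 seconds. Buffer: 50mM HEPES pH 7.8, 0.5mM EDTA, 0.1 mg/ml BSA, 1mM TCEP, 0.01% Tween-20.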
# [6] = molecular target: DNA dC->dU-editing enzyme APOBEC-3G (Homo sapiens) (UniProt Q9HC16); assay: qHTS for inhibitors of Vif-A3G interactions: Validation (AID 588379); conditions: Vif-A3G protein interaction assay; series mostly up to 46.1 µM
# Method in brief: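 Yellow fluorescence (Ex 488, Em 500-530) of Vif-coexpressing HeLa A3G-eYFP cells, scanned by Acumen cytometer, reports blocked A3G degradation. Cells plated at 700/well overnight at 37 deg C before compound addition, then a further overnight compound incubation at 37 deg C.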
# [7] = tested on: Zika virus NS2B-NS3 protease; assay: Primary screen GU AMC qHTS for Zika virus inhibitors (AID 1347154); conditions: Zika NS2B-NS3 unlinked protease, AMC fluorogenic substrate; series mostly up to 54.1 µM; also: nearly all actives have a fitted effect of over 70% in size
# Method in brief: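 Unlinked Zika NS2B hydrophilic domain/NS3 protease domain noncovalent complex (25 nM final) in 10 mM Tris-HCl pH 8.0, 0.01% Tween 20, with AMC peptide substrate. Fluorescence (ex 340, em 450 nm) change over 15 min, room temperature; percent inhibition fitted to 4-parameter Hill equation.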
# [8] = Primary qHTS for small molecule stabilizers of the endoplasmic reticulum resident proteome: Secreted ER Calcium Modulated Protein (SERCaMP) assay (AID 1508630); conditions: SH-SY5Y GLuc-SERCaMP (Gaussia luciferase released on ER calcium loss) secretion, thapsigargin, luminescence; series mostly up to 38.4 µM
# Method in brief: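 The SH-SY5Y reporter protocol was run at 3 concentrations up to 38.3 uM (primary) or 11 concentrations (follow-up): 16 h compound, 100 nM thapsigargin for 4 h, then extracellular luciferase luminescence.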
# [9] = AP1 Signaling Pathway (AID 357; active = well fitted curve in either direction with a large enough effect, not every such curve was filed as active;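 also: ME-180 reporter cells stimulated with EGF at its EC50 level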); conditions: ME-180 AP-1-bla reporter, EGF-induced, beta-lactamase ratio, 5 h
# Method in brief: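 Modulation of EGF-driven AP-1 transcription was assessed with a beta-lactamase reporter in ME-180 cells. Compound and EC50 EGF were co-incubated 5 hours at 37 °C before 2.5-hour CCF4 loading at room temperature and dual-emission reading.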
# [10] = molecular target: Cytochrome P450 1A2 (Homo sapiens) (UniProt P05177); assay: p450-cyp1a2 (AID 410; calls by dose curve; also: potency is read from the fitted curve at half-maximal effect); conditions: recombinant CYP1A2, luciferin-ME demethylation, luminescence; series mostly up to 57 µM
# Method in brief: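 20nM CYP1A2, 100uM Luciferin-ME (=Km), 100mM KPO4; cpd 10 min RT; +NADPH regen, 60 min RT; stop/detect 20 min; luminescence. Normalized to furafylline 57 uM = full inhibition.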
# [11] = NFAT Signaling Pathway (AID 444; active = well fitted curve in either direction with a large enough effect, not every such curve was filed as active;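 also: carbachol stimulus at about its EC50 of 1 µM final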); conditions: Jurkat NFAT-bla M1, carbachol, beta-lactamase ratio, 5 h
# Method in brief: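 Jurkat cells carrying an NFAT-driven β-lactamase reporter and co-transfected muscarinic M1 receptor were treated with compound plus carbachol (1 uM final, an EC50 level) for 5 h at 37 °C. CCF4 loading followed for 1 h at RT; 460/530 nm ratio gave %activity.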
# [12] = Stat Signaling Pathway (AID 446; active = well fitted curve in either direction with a large enough effect, not every such curve was filed as active;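 also: ME-180 cervical cancer cells given 40 pM IL-6 alongside compound; SIE-controlled beta-lactamase reporter measured as 460/530 nm FRET emission ratio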); conditions: ME-180 (cervical carcinoma) SIE beta-lactamase reporter, IL-6 stimulated, 5 h
# Method in brief: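 FRET read-out (405 nm excitation, 460/530 nm emission) of a beta-lactamase reporter under a STAT-inducible element in ME-180 cervical carcinoma cells. Cells with compound receive 40 pM IL-6 for 5 h. Values are normalised to AC90 stimulation and AC90 JAK-inhibitor controls.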
# [13] = molecular target: Guanine nucleotide-binding protein G(i) subunit alpha-1 (Homo sapiens) (UniProt P63096); assay: qHTS Assay for Inhibitors of RGS12 GoLoco Motif Activity (Green Fluorophore) (AID 879); conditions: Galphai1/FITC-RGS12 GoLoco peptide, fluorescence polarization; series mostly up to 57.1 µM;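 also: negative values mean loss of peptide binding seen as reduced polarization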
# Method in brief: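 A drop in FITC polarization marked displacement of the FITC-tagged RGS12 GoLoco peptide (10 nM) from Gαi1 (50 nM). Compounds were incubated 10 min at room temperature in Tris pH 7.5 buffer containing 150 mM NaCl, 0.1 mM GDP and 0.05% NP40; unlabeled peptide titration served as control.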
# [14] = molecular target: Pyruvate kinase PKM (Homo sapiens) (UniProt P14618); assay: qHTS Assay for Activators of Human Muscle Pyruvate Kinase (AID 954; active = well fitted curve in the direction sought with a large enough effect, not every such curve was filed as active); conditions: purified human muscle pyruvate kinase, luciferase-coupled luminescence, 1 h; series mostly up to 57.5 µM
# Method in brief: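 ATP production by PKM2 detected via luciferase luminescence after 1 h room-temperature reaction (0.1 nM enzyme, PEP at Km 0.5 mM, ADP 0.1 mM, pH 7.2 imidazole buffer). Inhibition scaled to no-enzyme control; activation referenced to 0.3 nM enzyme wells.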
# [15] = molecular target: alpha-glucosidase (Oryza sativa, rice) (UniProt Q653V4); assay: Counterscreen for Glucocerebrosidase Inhibitors: qHTS Assay for Rice alpha-Glucosidase at pH 5.0 (AID 997); conditions: rice alpha-glucosidase enzyme activity; series mostly up to 76.9 µM
# Method in brief: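 Endpoint fluorogenic assay at pH 5.0: compounds (0.7 nM to 77 uM) titrated against 4 nM rice enzyme and 400 uM 4-MU-alpha-glucoside for 20 min at room temperature; NaOH/glycine stop, read ex 365/em 440 nm, Hill-fitted AC50.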
# [16] = molecular target: Glucocorticoid receptor (Homo sapiens) (UniProt P04150); assay: GR-EFC Redistribution (AID 451; calls by dose curve; also: potency is read from the fitted curve at half-maximal effect); conditions: CHO-K1 GR-EFC translocation, beta-gal luminescence, 2 h
# Method in brief: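 CHO-K1 cells stably expressing nuclear-localized β-gal enzyme acceptor and GR fused C-terminally to the enzyme donor fragment; ligand-driven nuclear translocation restores β-gal by complementation. Compounds titrated up to 46 uM final, 2 h at 37 °C; luminescence read.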
# [17] = molecular target: Cytochrome P450 3A4 (Homo sapiens) (UniProt P08684); assay: qHTS Assay for Activators of Cytochrome P450 3A4 (AID 885); conditions: recombinant CYP3A4, Luciferin-PPXE luminescence, 60 min; series mostly up to 57.1 µM; also: nearly all actives have a fitted effect of over 65% in size
# Method in brief: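 Luminescent readout of luciferin formed from 25 uM Luciferin-PPXE (KM level) by 20 nM CYP3A4 in 200 mM KPO4, with 60 min NADPH-driven reaction at room temperature after 10 min compound exposure. Ketoconazole (57 uM) defined 100% inhibition.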
# Chain of Cytochrome P450 1A2 (Homo sapiens) (P05177 whole entry, looked up): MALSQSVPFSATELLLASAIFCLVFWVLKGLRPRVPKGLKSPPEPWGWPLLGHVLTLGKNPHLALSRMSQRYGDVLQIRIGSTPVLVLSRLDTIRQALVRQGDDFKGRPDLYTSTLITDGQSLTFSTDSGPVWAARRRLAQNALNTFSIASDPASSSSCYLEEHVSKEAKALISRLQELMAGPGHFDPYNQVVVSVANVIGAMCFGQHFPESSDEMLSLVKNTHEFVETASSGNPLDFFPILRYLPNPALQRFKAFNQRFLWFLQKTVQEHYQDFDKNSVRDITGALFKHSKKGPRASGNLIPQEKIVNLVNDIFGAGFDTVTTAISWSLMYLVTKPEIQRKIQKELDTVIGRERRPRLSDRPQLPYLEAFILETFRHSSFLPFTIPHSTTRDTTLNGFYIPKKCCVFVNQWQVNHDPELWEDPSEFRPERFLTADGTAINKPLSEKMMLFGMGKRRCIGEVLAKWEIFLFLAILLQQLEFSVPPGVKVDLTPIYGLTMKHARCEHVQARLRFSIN
# Chain of 3',5'-cyclic-AMP phosphodiesterase 4B (Homo sapiens) (Q07343 whole entry, looked up): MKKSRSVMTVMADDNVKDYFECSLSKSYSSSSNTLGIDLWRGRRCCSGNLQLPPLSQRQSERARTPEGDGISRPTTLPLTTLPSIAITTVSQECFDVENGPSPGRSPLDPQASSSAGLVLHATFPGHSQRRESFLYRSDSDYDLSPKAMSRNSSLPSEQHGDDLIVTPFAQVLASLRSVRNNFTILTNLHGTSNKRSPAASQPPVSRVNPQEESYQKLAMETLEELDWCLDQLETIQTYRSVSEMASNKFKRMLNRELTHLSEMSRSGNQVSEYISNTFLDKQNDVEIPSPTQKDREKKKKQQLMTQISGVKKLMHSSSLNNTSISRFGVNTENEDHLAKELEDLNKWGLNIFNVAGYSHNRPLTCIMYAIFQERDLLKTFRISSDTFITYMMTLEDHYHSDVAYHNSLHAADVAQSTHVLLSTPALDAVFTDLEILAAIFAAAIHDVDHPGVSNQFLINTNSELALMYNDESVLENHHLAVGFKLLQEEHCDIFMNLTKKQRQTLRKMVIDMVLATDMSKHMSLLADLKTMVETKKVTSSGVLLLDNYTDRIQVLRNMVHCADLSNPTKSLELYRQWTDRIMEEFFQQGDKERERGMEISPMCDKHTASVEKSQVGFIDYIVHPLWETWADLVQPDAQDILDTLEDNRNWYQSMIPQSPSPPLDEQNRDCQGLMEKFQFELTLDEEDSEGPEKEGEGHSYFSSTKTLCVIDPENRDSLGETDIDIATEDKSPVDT
# Chain of Glucocorticoid receptor (Homo sapiens) (P04150 whole entry, looked up, the tested form may be a part): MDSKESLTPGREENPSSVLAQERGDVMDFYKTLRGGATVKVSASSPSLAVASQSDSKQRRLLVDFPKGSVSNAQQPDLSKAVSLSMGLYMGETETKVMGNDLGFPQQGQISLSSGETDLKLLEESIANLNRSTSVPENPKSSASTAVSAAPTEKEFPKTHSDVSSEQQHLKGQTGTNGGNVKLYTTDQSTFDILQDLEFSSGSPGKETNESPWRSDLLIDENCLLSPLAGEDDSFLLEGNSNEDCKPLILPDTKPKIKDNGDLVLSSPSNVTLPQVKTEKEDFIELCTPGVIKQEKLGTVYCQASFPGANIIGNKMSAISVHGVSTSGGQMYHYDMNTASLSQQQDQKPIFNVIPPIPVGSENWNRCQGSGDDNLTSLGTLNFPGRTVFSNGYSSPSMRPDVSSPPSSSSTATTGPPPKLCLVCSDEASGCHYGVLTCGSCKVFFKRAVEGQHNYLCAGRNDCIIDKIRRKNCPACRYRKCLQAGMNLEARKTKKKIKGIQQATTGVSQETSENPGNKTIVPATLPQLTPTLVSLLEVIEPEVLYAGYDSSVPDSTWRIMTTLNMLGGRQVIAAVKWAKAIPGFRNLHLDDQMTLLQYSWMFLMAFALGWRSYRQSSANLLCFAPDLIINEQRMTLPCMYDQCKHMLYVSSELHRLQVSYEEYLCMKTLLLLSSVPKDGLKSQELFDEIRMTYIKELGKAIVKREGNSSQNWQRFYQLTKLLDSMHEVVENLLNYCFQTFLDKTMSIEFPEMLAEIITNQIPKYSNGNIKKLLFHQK
# Chain of Ubiquitin carboxyl-terminal hydrolase 1 (Homo sapiens) (O94782 whole entry, looked up): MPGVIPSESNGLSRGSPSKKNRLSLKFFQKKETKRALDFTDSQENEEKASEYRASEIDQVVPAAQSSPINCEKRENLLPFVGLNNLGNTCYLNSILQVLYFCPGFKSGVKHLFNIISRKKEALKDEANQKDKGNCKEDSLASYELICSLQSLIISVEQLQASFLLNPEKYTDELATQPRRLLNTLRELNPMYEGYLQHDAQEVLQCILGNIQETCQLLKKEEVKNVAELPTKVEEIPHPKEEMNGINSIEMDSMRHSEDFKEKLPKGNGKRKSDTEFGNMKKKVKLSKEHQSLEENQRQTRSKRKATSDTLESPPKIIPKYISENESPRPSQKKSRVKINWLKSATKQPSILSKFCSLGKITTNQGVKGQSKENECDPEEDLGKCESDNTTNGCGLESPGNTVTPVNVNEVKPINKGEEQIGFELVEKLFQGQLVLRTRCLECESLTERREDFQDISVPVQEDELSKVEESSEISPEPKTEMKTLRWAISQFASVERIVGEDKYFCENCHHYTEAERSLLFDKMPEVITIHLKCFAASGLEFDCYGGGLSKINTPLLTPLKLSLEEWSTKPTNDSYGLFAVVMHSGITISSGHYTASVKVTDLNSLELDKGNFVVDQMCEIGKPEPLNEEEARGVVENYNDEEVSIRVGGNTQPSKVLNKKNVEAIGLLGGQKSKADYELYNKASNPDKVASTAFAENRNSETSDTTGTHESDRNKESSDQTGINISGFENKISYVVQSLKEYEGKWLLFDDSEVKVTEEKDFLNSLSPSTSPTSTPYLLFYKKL
# Chain of DNA dC->dU-editing enzyme APOBEC-3G (Homo sapiens) (Q9HC16 whole entry, looked up): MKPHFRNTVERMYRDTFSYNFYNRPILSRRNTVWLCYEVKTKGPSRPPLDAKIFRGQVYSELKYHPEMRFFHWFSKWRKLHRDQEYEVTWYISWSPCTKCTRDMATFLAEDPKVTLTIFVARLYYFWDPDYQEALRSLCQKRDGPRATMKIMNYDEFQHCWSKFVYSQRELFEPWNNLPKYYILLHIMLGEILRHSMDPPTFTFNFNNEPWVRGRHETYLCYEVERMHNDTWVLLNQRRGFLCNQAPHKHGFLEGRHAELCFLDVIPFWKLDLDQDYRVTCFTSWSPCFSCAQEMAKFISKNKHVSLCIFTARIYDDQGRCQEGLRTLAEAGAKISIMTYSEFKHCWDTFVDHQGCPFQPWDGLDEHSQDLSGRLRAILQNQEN
# Chain of Pyruvate kinase PKM (Homo sapiens) (P14618 whole entry, looked up): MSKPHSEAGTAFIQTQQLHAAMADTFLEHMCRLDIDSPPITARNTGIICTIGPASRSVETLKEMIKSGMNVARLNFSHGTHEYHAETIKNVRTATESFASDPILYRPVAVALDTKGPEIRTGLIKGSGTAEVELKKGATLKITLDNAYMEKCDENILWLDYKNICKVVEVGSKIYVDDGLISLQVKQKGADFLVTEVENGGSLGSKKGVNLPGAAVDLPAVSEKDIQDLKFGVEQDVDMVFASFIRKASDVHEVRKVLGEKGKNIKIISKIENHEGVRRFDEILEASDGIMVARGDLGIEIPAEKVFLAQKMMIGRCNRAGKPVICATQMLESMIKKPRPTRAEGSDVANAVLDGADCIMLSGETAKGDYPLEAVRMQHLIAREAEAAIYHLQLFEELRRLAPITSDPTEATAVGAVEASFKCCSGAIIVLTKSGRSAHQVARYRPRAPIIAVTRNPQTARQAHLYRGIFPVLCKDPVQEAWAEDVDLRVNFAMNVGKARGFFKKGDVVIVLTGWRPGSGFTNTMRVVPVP
# Chain of Guanine nucleotide-binding protein G(i) subunit alpha-1 (Homo sapiens) (P63096 whole entry, looked up): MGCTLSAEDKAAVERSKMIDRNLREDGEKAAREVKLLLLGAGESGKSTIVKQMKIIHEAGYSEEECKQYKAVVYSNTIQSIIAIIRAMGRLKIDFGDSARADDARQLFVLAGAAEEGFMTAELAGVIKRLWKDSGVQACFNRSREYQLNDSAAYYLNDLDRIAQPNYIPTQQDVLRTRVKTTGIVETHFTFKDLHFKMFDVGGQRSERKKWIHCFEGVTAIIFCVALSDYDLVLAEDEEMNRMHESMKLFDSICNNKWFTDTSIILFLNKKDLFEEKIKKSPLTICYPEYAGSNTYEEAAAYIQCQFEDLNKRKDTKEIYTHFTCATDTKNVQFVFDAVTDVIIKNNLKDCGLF
# Chain of Cytochrome P450 3A4 (Homo sapiens) (P08684 whole entry, looked up): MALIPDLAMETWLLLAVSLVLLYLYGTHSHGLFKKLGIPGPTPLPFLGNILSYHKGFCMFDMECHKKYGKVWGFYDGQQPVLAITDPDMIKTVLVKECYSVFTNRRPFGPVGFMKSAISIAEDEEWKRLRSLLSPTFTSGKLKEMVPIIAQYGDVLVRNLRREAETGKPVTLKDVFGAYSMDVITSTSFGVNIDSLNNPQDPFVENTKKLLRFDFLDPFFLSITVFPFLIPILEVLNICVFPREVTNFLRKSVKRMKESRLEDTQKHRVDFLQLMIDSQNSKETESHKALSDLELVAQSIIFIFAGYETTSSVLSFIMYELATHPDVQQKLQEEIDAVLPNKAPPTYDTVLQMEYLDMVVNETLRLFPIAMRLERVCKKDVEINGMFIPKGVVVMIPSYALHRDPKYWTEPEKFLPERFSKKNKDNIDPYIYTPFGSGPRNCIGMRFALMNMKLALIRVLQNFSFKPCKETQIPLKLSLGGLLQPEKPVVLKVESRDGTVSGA
structure (smiles),measurement,setting,value
CC[C@@](N)(C(=O)O)c1ccc(C(=O)O)cc1,Potency,[1],> 46 µM (inactive)
same,Potency,[2],inactive
same,Potency,[3],inactive
same,"activity change, negative = inhibition",[4]; at 57.5 µM (top of the series),2.13% (inactive)
same,max response,[4]; measured here: cell count channel max response,-11.5%
same,max response,[4]; measured here: lipid channel max response,-11.5%
same,Potency,[5],inactive
same,Potency,[6],inactive
same,Potency,[7],inactive
same,Potency,[8],inactive
NC(N)=NN=Cc1c(Cl)cccc1Cl,"activity change, negative = inhibition",[9]; at 17.2 µM (top of the series),-2.9% (inactive)
same,"activity change, negative = inhibition",[9]; at 38 µM (top of the series),4.65% (inactive)
same,Potency,[10],7.94 µM (active) and 3.98 µM (active) and 2 µM (active)
same,"activity change, negative = inhibition",[11]; at 17.2 µM (top of the series),-0.975% (inactive)
same,"activity change, negative = inhibition",[11]; at 38 µM (top of the series),-1.48% (inactive)
same,"activity, negative = inhibition",[12]; at 17.2 µM (top of the series),9.46% (inactive)
same,"activity, negative = inhibition",[12]; at 38 µM (top of the series),-0.683% (inactive)
same,Potency,[2],inactive
same,outcome,[13],inactive
same,outcome,[14],inactive
same,outcome,[15],inactive
same,Potency,[5],inactive
same,Potency,[6],inactive
same,Potency,[7],inactive
same,Potency,[8],inactive
C[N+](C)(C)CCC(=O)c1cccc2ccccc12,Potency,[10],7.94 µM (active)
same,"activity change, negative = inhibition",[11]; at 38 µM (top of the series),13.8% (active)
same,"activity, negative = inhibition",[12]; at 38 µM (top of the series),-81.5% (active)
same,Potency,[1],> 46 µM (inactive)
same,Potency,[16],> 46 µM (inactive)
same,Potency,[2],inactive
same,Potency,[3],inactive
same,outcome,[13],inactive
same,Potency,[17],inactive
same,outcome,[14],inactive
same,outcome,[15],inactive
same,Potency,[7],inactive
same,Potency,[8],inactive
Cc1ccc(NC2=CC(=O)c3sc(C)nc3C2=O)cc1,Potency,[7],inactive
same,Potency,[8],inactive
OCc1cc([C@@H](O)CNCCCCCCOCCCCc2ccccc2)ccc1O,"activity change, negative = inhibition",[9]; at 38 µM (top of the series),9.46% (inactive)
same,"activity change, negative = inhibition",[11]; at 38 µM (top of the series),-1.3% (inactive)
same,"activity, negative = inhibition",[12]; at 38 µM (top of the series),-26.7% (inactive)
same,Potency,[1],> 46 µM (inactive)
same,Potency,[16],> 46 µM (inactive)
same,Potency,[2],inactive
same,Potency,[3],inactive
same,Potency,[6],inactive
same,Potency,[7],inactive
same,Potency,[8],inactive
